According to PubChem BioAssay:
Active and inactive are the calls of the source.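 The calls were made as follows, unless noted: active = visual image review flags a hit and inhibition of aggregation exceeds 20%; inconclusive = visual hit but inhibition at or below 20%; inactive = no hit on visual image review.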

Assays:
[1] = inhibitors of TNFa-induced NFkB p65 translocation, primary screen, imaging, HUVEC, MLSMR starter and 10KST1 sets (AID 438;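 active = inhibition above 20% together with a positive visual image hit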;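 also: compound added about 3h40 before a 20 min TNFalpha stimulation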;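 as to inhibition: signal is the nuclear over cytoplasmic p65 intensity ratio per well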); settings: HUVEC TNFa-induced p65 nuclear translocation; cell count: measured here: nuclei count (cytotoxicity indicator), at 2.08 µM; inhibition: at 2 µM, stronger effect = higher value, 0% TNFa-plus-vehicle, 100% no-TNFa wells
[2] = inhibitors of mutant huntingtin aggregation, primary screen, imaging, exon1htt(103Q)mCFP cells, high-content imaging (AID 483); settings: exon1htt(103Q)mCFP cell line, aggregate imaging, at 2 µM; inhibition of aggregation: stronger effect = higher value; nuclei count: measured here: cell count, toxicity;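 also: compound exposure lasted 3 days before fixation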;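 as to nuclei count: percent of the per-plate median nuclei count of sample wells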
[3] = inhibitors of E-selectin induction by TNFa, primary screen, imaging, HUVEC, immunofluorescence, MLSMR starter and 10KST1 sets (AID 487;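 active = visually confirmed hit in the image check and inhibition above 20%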;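 as to inhibition: signal is fraction of cell area covered by stained E-selectin grains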;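 as to nuclei count: 100% = median nuclei count of all wells on the same plate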); settings: HUVEC TNFalpha-induced E-selectin immunofluorescence imaging, at 2 µM; inhibition: stronger effect = higher value; nuclei count: measured here: cell number, toxicity
[4] = target: Voltage-gated potassium channel subunit beta-2 (Rattus norvegicus) (UniProt P62483); assay: KvBeta enzyme negative modulators, primary screen, biochemical, NADPH fluorescence (AID 622;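 active = fluorescence slope higher than the sample average by over 3 SD, cut at about -0.22 in these data, passing the limit was not always enough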;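 also: slope of raw intensity against log time taken from 70 to 1610 s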); settings: recombinant KvBeta, 4-cyanobenzaldehyde reduction, at 10 µM, stronger effect = higher value
[5] = target: Voltage-gated potassium channel subunit beta-2 (Rattus norvegicus) (UniProt P62483); assay: KvBeta positive modulators, primary screen, biochemical, NADPH fluorescence (AID 623;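 active = NADPH fluorescence slope more negative than the mean of all samples by about 3 SD, 99.7% confidence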;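 also: fluorescence intensity change per second fitted from 20 to 320 s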); settings: Recombinant KvBeta, NADPH fluorescence decrease slope, 10 min; at 10 µM; stronger effect = lower value
[6] = target: Alpha-2C adrenergic receptor (Homo sapiens) (UniProt P18825); assay: modulators of alpha2C/GIRK thallium flux, primary screen, cell-based, HEK293 alpha2C/GIRK1/2 (AID 624;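 active = fluorescence slope after compound addition differing from the mean of all screened samples at 99.7% confidence, in either direction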;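 also: slope of fluorescence ratio to pre-addition baseline per second over 15 to 24 s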); settings: thallium flux BTC fluorescence, at 10 µM, actives lie on both sides
[7] = inhibitors of Sendai virus-induced IRF3 signaling, primary screen, TLR/RLR signaling modifier project, cell-based, Sendai virus stimulus, luciferase, 10K MLSCN set (AID 602276;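 active = inhibition at or above 50% at 10 µM; inactive = inhibition below 50%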;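 also: firefly luciferase from ISG56 promoter only with Renilla not read in this screen; 0% = Sendai virus plus DMSO and 100% = medium plus DMSO without virus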); settings: HEK293 RL24 IRF3 luciferase reporter, at 10 µM, stronger effect = higher value
[8] = inhibitors of poly I:C-induced TLR3 signaling, primary screen, cell-based, poly I:C stimulus, luciferase, 10K MLSCN set (AID 602277;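 active = inhibition of the reporter signal at or above 50%; inactive = inhibition below 50%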); settings: HEK293-TLR3 RL24 IRF3 luciferase reporter, at 10 µM, stronger effect = higher value

Chain of Voltage-gated potassium channel subunit beta-2 (Rattus norvegicus) (P62483 whole entry, looked up): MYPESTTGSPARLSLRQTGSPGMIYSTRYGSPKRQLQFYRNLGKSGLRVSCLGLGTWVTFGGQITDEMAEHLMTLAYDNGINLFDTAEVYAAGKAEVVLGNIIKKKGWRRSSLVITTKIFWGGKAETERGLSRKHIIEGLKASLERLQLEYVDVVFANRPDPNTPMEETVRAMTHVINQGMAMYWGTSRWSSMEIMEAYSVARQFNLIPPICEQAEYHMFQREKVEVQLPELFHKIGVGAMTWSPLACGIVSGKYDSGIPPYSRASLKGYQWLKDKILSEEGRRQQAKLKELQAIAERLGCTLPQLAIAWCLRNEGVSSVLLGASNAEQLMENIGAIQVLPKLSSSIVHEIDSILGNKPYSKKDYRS
Chain of Alpha-2C adrenergic receptor (Homo sapiens) (P18825 whole entry, looked up): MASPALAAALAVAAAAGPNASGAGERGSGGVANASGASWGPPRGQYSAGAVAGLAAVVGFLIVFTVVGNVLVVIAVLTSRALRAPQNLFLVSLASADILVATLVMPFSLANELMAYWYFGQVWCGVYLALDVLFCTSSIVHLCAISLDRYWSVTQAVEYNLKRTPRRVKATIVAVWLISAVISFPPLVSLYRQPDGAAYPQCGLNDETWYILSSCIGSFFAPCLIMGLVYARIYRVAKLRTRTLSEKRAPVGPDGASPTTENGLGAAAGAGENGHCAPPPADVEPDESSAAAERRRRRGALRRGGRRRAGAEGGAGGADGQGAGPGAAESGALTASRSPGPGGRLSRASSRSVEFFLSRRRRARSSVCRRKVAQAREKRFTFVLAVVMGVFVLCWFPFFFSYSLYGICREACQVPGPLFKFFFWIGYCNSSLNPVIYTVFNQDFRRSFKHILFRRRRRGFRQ

| Structure (SMILES) | cell count [1] | inhibition [1] | inhibition of aggregation [2] | nuclei count [2] | inhibition [3] | nuclei count [3] | fluorescence slope [4] | NADPH fluorescence slope [5] | slope [6] | inhibition [7] | inhibition [8] |
| --- | --- | --- | --- | --- | --- | --- | --- | --- | --- | --- | --- |
| CN(c1ccc(OCc2nnc(-c3ccccc3)o2)cc1)S(=O)(=O)c1ccccc1 | 587 | 10.1% (inactive) | 13.2% (inactive) | 95% | 21.6% (inactive) | 82% | -0.335 (inactive) | -5.4e-05 (inactive) | 0.00414 (inactive) | 11.5% (inactive) | -5.42% (inactive) |
| CCc1cccc(NC(=O)CCc2nc(-c3cccs3)no2)c1 | 681 | 11.3% (inactive) | -7.6% (inactive) | 106% | 7.6% (inactive) | 114% | -0.531 (inactive) | -2.7e-05 (inactive) | 0.00567 (inactive) | -5.35% (inactive) | 18.5% (inactive) |
| Cc1cc(C)nc(Sc2ccc3nnc(C(F)(F)C(F)(F)C(F)(F)F)n3n2)n1 | 564 | -21.1% (inactive) | -9.9% (inactive) | 115% | 4.1% (inactive) | 99.7% | -0.495 (inactive) | -3.3e-05 (inactive) | 0.00541 (inactive) | -0.722% (inactive) | 24.8% (inactive) |
| CCCCOc1cc(=O)[nH]c(=O)[nH]1 | 379 | 11.7% (inactive) | 14.6% (inactive) | 84.2% | 5.6% (inactive) | 89.2% | -0.383 (inactive) | -5.2e-06 (inactive) | 0.00308 (inactive) | 10.4% (inactive) | 8.55% (inactive) |
| Cc1ccc(CCNC(=O)C2CCC(=O)N2C2CCCC2)cc1 (stereo unspecified) | 703 | -1.3% (inactive) | 6.9% (inactive) | 97.5% | 16.9% (inactive) | 97.7% | -0.493 (inactive) | -4.7e-05 (inactive) | 0.0072 (inactive) | 1.44% (inactive) | 10.9% (inactive) |
| CCc1ccc(CCC(=O)Nc2ccc(C)c(C)c2)o1 | 255 | 5.2% (inactive) | -4.6% (inactive) | 80.2% | -34.3% (inactive) | 99.6% | -0.4 (inactive) | -5.2e-05 (inactive) | 0.006 (inactive) | -22.6% (inactive) | -50% (inactive) |
| O=C(C1CCCCC1)N1CCC(c2nc3c(nnn3Cc3ccccc3Cl)c(=O)[nH]2)CC1 | 372 | -1.5% (inactive) | -5.2% (inactive) | 110% | -144% (inactive) | 115% | -0.359 (inactive) | -4.8e-05 (inactive) | 0.00569 (inactive) | 11.3% (inactive) | 26.2% (inactive) |
| NC(=O)COC(=O)c1ccc(S(=O)(=O)N2CCCCCC2)cc1 | 449 | -7.8% (inactive) | 6.3% (inactive) | 104% | -17.6% (inactive) | 116% | -0.348 (inactive) | -6.2e-05 (inactive) | 0.00701 (inactive) | 11% (inactive) | 14% (inactive) |
| Cc1cc2ccccc2c(=O)n1CC(=O)N(C)c1ccc(F)cc1 | 629 | -4.7% (inactive) | -4.1% (inactive) | 98% | -74.2% (inactive) | 103% | -0.353 (inactive) | -5.6e-05 (inactive) | 0.00579 (inactive) | 2.03% (inactive) | 9.91% (inactive) |
| CC1=C(C(=O)OCC(C)C)C(c2cc3c(cc2Br)OCO3)NC(=O)N1C (stereo unspecified) | 425 | -3.6% (inactive) | -13.3% (inactive) | 98.5% | -103% (inactive) | 118% | -0.44 (inactive) | -3.6e-05 (inactive) | 0.00323 (inactive) | 11.4% (inactive) | 34.6% (inactive) |
| O=C(Nc1ccc(CN2CCOCC2)cc1)c1cc2ccccn2n1 | 579 | 0% (inactive) | -6.8% (inactive) | 99.9% | 8.4% (inactive) | 108% | -0.596 (inactive) | -1.7e-05 (inactive) | 0.00566 (inactive) | 45.9% (inactive) | 12% (inactive) |
| CC(=O)c1cccc(-n2nnnc2SCC(=O)N2CCCC2)c1 | 720 | -3.5% (inactive) | -2.4% (inactive) | 119% | -56% (inactive) | 106% | -0.401 (inactive) | -4.2e-05 (inactive) | 0.00357 (inactive) | 4.48% (inactive) | 14.5% (inactive) |
| CC1CC(C)CN(Cc2nc3c(c(=O)n(C)c(=O)n3C)n2Cc2ccccc2Cl)C1 (stereo unspecified) | 705 | -16.8% (inactive) | -2.3% (inactive) | 78% | 37.7% (inactive) | 88% | -0.482 (inactive) | -4.6e-05 (inactive) | 0.00565 (inactive) | -10.4% (inactive) | -1.1% (inactive) |
| COC(=O)c1ccccc1NC(=O)C1CC=CCC1C(=O)O (stereo unspecified) | 373 | 4.2% (inactive) | -0.6% (inactive) | 96.6% | 0.7% (inactive) | 98.1% | -0.479 (inactive) | -3.3e-05 (inactive) | 0.00613 (inactive) | 16.2% (inactive) | 22.4% (inactive) |
| CC(=O)N(C(C)=O)c1ncc2c([nH]c3ccccc32)c1C#N | 320 | 2.1% (inactive) | -79% (inactive) | 2.8% | 0.9% (inactive) | 117% | -0.406 (inactive) | -2.2e-05 (inactive) | 0.00457 (inactive) | 11.7% (inactive) | 15.6% (inactive) |
| N#Cc1cc2ccccc2nc1SCC(=O)Nc1ccccc1N1CCOCC1 | 448 | 13.7% (inactive) | 8.2% (inactive) | 100% | -12.8% (inactive) | 106% | -0.481 (inactive) | -2.6e-05 (inactive) | 0.00662 (inactive) | 9.6% (inactive) | 9.63% (inactive) |
| CCOc1cc(C(=O)Nc2ncccn2)cc(OCC)c1OCC | 280 | 6.6% (inactive) | 38% (active) | 103% | -193% (inactive) | 100% | -0.476 (inactive) | -2.8e-05 (inactive) | 0.0062 (inactive) | 8.28% (inactive) | 27.2% (inactive) |
| O=C(Nc1ccccc1)N(O)c1ccc(Cl)cc1 | 284 | -11.4% (inactive) | 38.9% (active) | 90.3% | 44.1% (inactive) | 85.6% | -0.378 (inactive) | -7.1e-05 (inactive) | 0.00373 (inactive) | -39.6% (inactive) | -78.3% (inactive) |
| COc1ccc(C2CC(c3ccc(Cl)cc3Cl)n3nc(N)nc3N2)cc1 (stereo unspecified) | 461 | -1.8% (inactive) | -8.9% (inactive) | 66.5% | -1.4% (inactive) | 101% | -0.592 (inactive) | -5.5e-05 (inactive) | 0.00726 (inactive) | 9.25% (inactive) | 25.2% (inactive) |
| COc1ccc2c(CC(=O)Nc3nnc(C4CC4)s3)coc2c1 | 286 | -15.7% (inactive) | 7.5% (inactive) | 105% | -13.2% (inactive) | 111% | -0.482 (inactive) | -0.000211 (inactive) | 0.00533 (inactive) | 9.99% (inactive) | 14.7% (inactive) |
| Cc1ccc(S(=O)(=O)Nc2cc(C(=O)O)ccc2N2CCCCC2)cc1 | 518 | -20.1% (inactive) | 15.4% (inactive) | 98.1% | -107% (inactive) | 114% | -0.42 (inactive) | -2.5e-05 (inactive) | 0.00575 (inactive) | 11.2% (inactive) | 29.2% (inactive) |
| C=CCN1C(=O)C2(/C(=C(\O)c3ccc4c(c3)OCCO4)C(=O)C(=O)N2CCCOC)c2ccccc21 (stereo unspecified) | 390 | 8.6% (inactive) | 0.7% (inactive) | 104% | -37.2% (inactive) | 128% | -0.465 (inactive) | -1.1e-05 (inactive) | 0.00507 (inactive) | 20.5% (inactive) | 21.2% (inactive) |
| Cn1c(=O)c2[nH]c(NCC3CCCO3)nc2n(-c2ccccc2)c1=O (stereo unspecified) | 359 | -0.4% (inactive) | -11.4% (inactive) | 108% | -80% (inactive) | 116% | -0.407 (inactive) | -7.1e-05 (inactive) | 0.00463 (inactive) | 14% (inactive) | 32.3% (inactive) |
| Cc1ccc(Cn2nnnc2CN2CCC(O)(c3ccccc3F)CC2)cc1 | 784 | 0.2% (inactive) | 12.3% (inactive) | 96.1% | -57% (inactive) | 122% | -0.498 (inactive) | -5.4e-05 (inactive) | 0.00492 (inactive) | 20.8% (inactive) | 16.6% (inactive) |
| Cc1onc(-c2ccccc2)c1C(=O)Nc1ccc(S(=O)(=O)N2CCCCC2)cc1 | 786 | 7.8% (inactive) | -10.9% (inactive) | 97.3% | -35.5% (inactive) | 108% | -0.599 (inactive) | -5.5e-06 (inactive) | 0.00592 (inactive) | 15.1% (inactive) | 32.9% (inactive) |
| CCCCN(C(=O)c1ccc(Cl)cc1)C1CC2CCC(C1)N2C (stereo unspecified) | 588 | 6.5% (inactive) | 5.4% (inactive) | 114% | -93.1% (inactive) | 116% | -0.561 (inactive) | -6.5e-05 (inactive) | 0.0056 (inactive) | -6.18% (inactive) | 35.3% (inactive) |
